Bioassay records as filed in PubChem BioAssay.
Hits are enriched below; roughly 2.4% of the tested compounds scored in any of these assays.
D2 ag-1 = activates the human D2 dopamine receptor; P14416; 340,000 compounds, 0.53% hits; activation, % at 2 µM; AID 485358; HEK293 T-REx D2 cells, calcium flux agonist mode;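 active means activation over 3 SD above normal in the single-dose calcium agonist read, cut at about 30% in these data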; further: 0% is about no effect
Target sequence (P14416 whole entry, looked up): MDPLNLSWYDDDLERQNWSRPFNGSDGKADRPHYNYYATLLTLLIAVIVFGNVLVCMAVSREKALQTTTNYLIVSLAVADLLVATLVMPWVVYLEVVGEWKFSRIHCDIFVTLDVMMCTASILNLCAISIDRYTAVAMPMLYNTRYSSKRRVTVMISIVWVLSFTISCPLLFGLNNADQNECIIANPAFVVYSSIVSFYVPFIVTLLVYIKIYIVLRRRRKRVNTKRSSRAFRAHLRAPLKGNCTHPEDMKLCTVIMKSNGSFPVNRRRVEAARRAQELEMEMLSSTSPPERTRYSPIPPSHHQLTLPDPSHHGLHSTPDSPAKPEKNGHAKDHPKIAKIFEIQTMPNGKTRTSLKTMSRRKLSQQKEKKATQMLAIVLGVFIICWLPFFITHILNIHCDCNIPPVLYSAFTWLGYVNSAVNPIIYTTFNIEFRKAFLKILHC
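Calcium-flux readout, 1 cycle/sec over 180 s following compound pin transfer, in inducible HEK293 Trex D2 cells (force-coupled); dopamine controls included. Positive calcium responses during this window marked compounds as potential agonists.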
D2 ag-2 = activates the human D2 dopamine receptor; P14416; DiscoveRx PathHunter D2 beta-arrestin, luminescence, 90 min; 100% = 57 uM dopamine signal; activation, % (concentration not given with the values); 360,000 compounds, 0.084% hits; AID 624465; in the data active means activation above about 40%
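Agonist mode: compounds alone added to overnight-plated D2 PathHunter cells for 90 min at 37 C, with 57 uM final dopamine (EC100) defining full response. Beta-arrestin recruitment detected by chemiluminescent reagent, read after 1 h at ambient temperature.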
D2 PAM-1 = D2 dopamine receptor (human) potentiation; P14416; HEK293 T-REx D2, calcium flux, EC20 dopamine potentiation; potentiation, % at 10 µM; 340,000 compounds, 0.34% hits;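 active means potentiation over 3 SD above the plate norm, cut at about 30% in these data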; further: 0% is about no effect
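Tetracycline-induced HEK293 T-REx cells force-coupled to calcium signalling expressed D2; compounds were pin-added after a 10 s baseline, read kinetically 180 s, then an EC20 dopamine challenge followed with a further 180 s calcium read.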
D2 antag = D2 dopamine receptor (human) antagonism; HEK293 TREx D2 cells, calcium flux, dopamine EC80; inhibition, % at 10 µM; 340,000 compounds, 2% hits; AID 485344; in the data active means inhibition above about 30%; inactive means below that, where a call was filed; further: 0% is about no effect
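Cells plated overnight at 30 C with tetracycline; no-wash calcium dye, 30–90 min RT; 10 s baseline; compound pinned; 180 s read; EC80 dopamine added; another 180 s read.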
D2 PAM-2 = positive allosteric modulators of human D2 dopamine receptor; 360,000 compounds, 0.23% hits; P14416; DiscoveRx D2 beta-arrestin cells, luminescence, 90 min; 100% = 57 uM dopamine signal; potentiation, % (no concentration beside the values); in the data active means potentiation above about 50%
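PathHunter beta-arrestin assay in DiscoveRx D2 cells. Compounds were added with an EC20 of dopamine (50 nM final) for 90 min at 37 deg C. Luminescence was read 1 h after detection reagent, with 57 uM dopamine as the EC100 control.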
* hit, by the source's call.

For Cc1ccc(Cl)cc1N1CCN(CCCNc2ncnc3onc(-c4ccc(F)cc4)c23)CC1 the results were D2 ag-1 0 and D2 PAM-1 0.
Cc1ccc(NC(=O)C2CCN(S(=O)(=O)c3c(C)noc3/C=C/N(C)C)CC2)cc1 was read as D2 ag-1 1, D2 ag-2 -1, D2 PAM-1 4, D2 antag -29 and D2 PAM-2 -12.
For CCOc1ccccc1N1CCN(C/C=C/c2ccc(N(C)C)cc2)CC1 the results were D2 ag-1 0, D2 ag-2 0, D2 PAM-1 -21, D2 antag 79* and D2 PAM-2 -34.
`O=C(Nc1cccnc1)c1cc(-c2ccc(Cl)cc2Cl)on1` gave D2 ag-1 1, D2 ag-2 3, D2 PAM-1 7, D2 antag 35* and D2 PAM-2 -2.
`CN1CCCCC1CCN1c2ccccc2Sc2ccc(S(C)=O)cc21` (configuration not stated) gave D2 ag-1 1, D2 ag-2 -3, D2 PAM-1 -28, D2 antag 96* and D2 PAM-2 -10.
`O=C(NCc1nnc(SCC(=O)N2CCCC2)o1)c1c(F)cccc1Cl` gave D2 ag-1 -1, D2 ag-2 -2, D2 PAM-1 0, D2 antag -18 and D2 PAM-2 7.
Screening COc1ccc(-n2c(SCC(=O)Nc3cc(C)on3)nc3c(c2=O)SCC3)cc1 returned D2 ag-1 -1, D2 ag-2 -2, D2 PAM-1 -7, D2 antag 7 and D2 PAM-2 -3.
COc1ccc(-c2cc([N+](=O)[O-])ccc2OCC(=O)N(C)CC(=O)Nc2ccc(C)cc2)cc1 was read as D2 ag-1 -1, D2 ag-2 -4, D2 PAM-1 -3, D2 antag -5 and D2 PAM-2 -26.
Screening Oc1ccc(NCc2ccc(OCc3ccccc3)cc2)cc1 returned D2 ag-1 -1, D2 ag-2 40*, D2 PAM-1 8, D2 antag -5 and D2 PAM-2 14.
For O=C(O)CC1(CC(=O)N2CCOCC2)CCCC1 the results were D2 ag-1 0, D2 ag-2 -3, D2 PAM-1 36*, D2 antag 4 and D2 PAM-2 2.
CCN(CC)CCNC(=O)C1c2cc(OC)c(OC)cc2C(=O)N(C)C1c1cccs1 (configuration not stated) was read as D2 ag-1 -1, D2 ag-2 -4, D2 antag 35* and D2 PAM-2 -30.
Screening O=C(NCCN1CCN(c2ccccc2)CC1)c1cccn2c(=O)c3ccccc3nc12 returned D2 ag-1 6, D2 ag-2 -4, D2 PAM-1 7, D2 antag 18 and D2 PAM-2 -27.
CCN(CC)C(=O)C(C)OC(=O)c1ccc(O)cc1 (configuration not stated) was read as D2 ag-1 0, D2 ag-2 1, D2 PAM-1 12, D2 antag 30* and D2 PAM-2 3.
For Cc1noc(/C=C/c2ccccc2F)c1S(=O)(=O)N1CCC(C(=O)Nc2ccc(C#N)cc2)CC1 the results were D2 ag-1 0 and D2 PAM-1 7.
`CC(NC(=O)c1cccc(S(=O)(=O)N2CCN(Cc3ccccc3)CC2)c1)c1ccc(Cl)cc1` (configuration not stated) gave D2 ag-1 1, D2 ag-2 -1, D2 PAM-1 -4, D2 antag 36* and D2 PAM-2 -8.
For O=[N+]([O-])c1cccc(CN2CCC(Cc3ccccc3)CC2)c1 the results were D2 ag-1 0, D2 ag-2 -1, D2 PAM-1 -11, D2 antag 21 and D2 PAM-2 -34.
For O=C1NCCCCC1NC1CC(=O)N(c2ccccc2)C1=O (configuration not stated) the results were D2 ag-2 -2 and D2 PAM-2 19.
Screening O=C(O)C(Cc1ccccc1)N1C(=O)c2ccccc2C1=O (configuration not stated) returned D2 ag-1 1, D2 ag-2 -3, D2 PAM-1 -16, D2 antag 14 and D2 PAM-2 4.
For CCC(C)(C)NC(=O)C(c1cccn1C)N(C(=O)Cn1nnc2ccccc21)c1ccc(OC)cc1OC (configuration not stated) the results were D2 ag-1 0, D2 ag-2 -3, D2 PAM-1 1, D2 antag 30* and D2 PAM-2 -12.
For Cc1ccccc1CC(=O)N1CCCc2ccccc21 the results were D2 ag-1 0, D2 ag-2 -4, D2 PAM-1 2, D2 antag -1 and D2 PAM-2 -1.
Screening O=C(N/N=C/c1cccs1)c1c[nH]c2ccccc12 returned D2 ag-1 -1, D2 ag-2 -4, D2 PAM-1 -19, D2 antag 33* and D2 PAM-2 -25.
Screening Cc1[nH]c2c(C)cccc2c1CCNC(=O)c1ccc2c(c1[N+](=O)[O-])C(=O)c1ccccc1C2=O returned D2 ag-1 0, D2 ag-2 inconclusive, D2 PAM-1 -7, D2 antag -5 and D2 PAM-2 93*.
Screening COc1ccc(Cl)cc1NC(=S)NCCc1ccc(S(N)(=O)=O)cc1 returned D2 ag-1 0, D2 ag-2 -4, D2 PAM-1 -3, D2 antag 24 and D2 PAM-2 -16.
`Cc1ccccc1/C=N/NC(=O)c1cccnc1` gave D2 ag-1 0, D2 ag-2 -7, D2 PAM-1 4, D2 antag -12 and D2 PAM-2 -3.
Cc1cccc(NC2=NCC(=O)N2CCc2ccccc2)c1 was read as D2 ag-1 2, D2 ag-2 -5, D2 PAM-1 2, D2 antag 37* and D2 PAM-2 -17.
`NC(=O)CC(NC(=O)Cc1ccc(Br)cc1)c1ccc(NC2CCN(Cc3ccccc3)CC2)c([N+](=O)[O-])c1` (configuration not stated) gave D2 ag-1 -1, D2 ag-2 -2, D2 PAM-1 -2, D2 antag -5 and D2 PAM-2 -44.
For O=C(CN1CCC(C(=O)c2ccc(F)cc2)CC1)Nc1ccc(F)cc1 the results were D2 ag-1 0, D2 ag-2 -2, D2 PAM-1 -25, D2 antag 10 and D2 PAM-2 -34.
Screening Cc1ccc(S(=O)(=O)N(C)C)cc1NC(=S)N1CCc2ccccc21 returned D2 ag-1 2, D2 ag-2 -6, D2 PAM-1 -28, D2 antag 55* and D2 PAM-2 -29.
Cn1c(=O)c(C(=O)CN2CCOCC2)c(N)n(Cc2ccccc2)c1=O was read as D2 ag-1 0, D2 ag-2 -4, D2 PAM-1 -3, D2 antag 10 and D2 PAM-2 -16.
For O=C(O)c1ccc(Nc2ncnc3ccccc23)cc1 the results were D2 ag-1 3, D2 ag-2 -1, D2 PAM-1 2, D2 antag 32* and D2 PAM-2 -7.
CCOCCCNCc1ccc(OC)c(OC)c1 was read as D2 ag-1 -1, D2 ag-2 -1, D2 PAM-1 -6, D2 antag 36* and D2 PAM-2 -13.
